# Results as given in PubChem BioAssay (NCI).
# Compounds without any hit were thinned out: in the full panel of roughly 83,000, 20% have a hit.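 Compound tested at a single concentration for 48 hours in 96-well plates; a percent growth value below 10 was scored as active.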 A number with no mark means an inactive call. The source made the active and inactive calls.
# Assays:
# Experiment in all cases: NCI-60 one-dose screen, 48 h (100 = growth as untreated, 0 = no growth, -100 = all killed)
# Settings in all cases: 10 µM unless noted
# T-47D breast = system: T-47D breast
# BT-549 breast = system: BT-549 breast
# MDA-MB-435 melanoma = system: MDA-MB-435 melanoma
# SW-620 colon = system: SW-620 colon
# MCF7 breast = system: MCF7 breast
# HCT-116 colon = system: HCT-116 colon
# HCC-2998 colon = system: HCC-2998 colon
# KM12 colon = system: KM12 colon
SMILES,growth (T-47D breast),growth (BT-549 breast),growth (MDA-MB-435 melanoma),growth (SW-620 colon),growth (MCF7 breast),growth (HCT-116 colon),growth (HCC-2998 colon),growth (KM12 colon)
CC1=CC[C@@H]2C(C)(C)[C@@H](O)CC[C@@]2(C)[C@@H]1COc1ccc2ccc(=O)oc2c1,-10.1% (active),18%,77.6%,79.2%,77.8%,44.6%,88%,40.4%
Cc1ccc(Cn2c(O)c(N=NC(=O)c3ccc(S(N)(=O)=O)cc3)c3ccccc32)cc1,83.7%,102%,102%,100%,95%,102%,114%,106%
O=[N+]([O-])c1cc([N+](=O)[O-])c(NN=C(c2ccc(O)cc2)c2ccc(O)cc2)cc1Cl,-50.4% (active),-11.6% (active),-62.1% (active),-75% (active),-65.4% (active),-91.1% (active),-93.5% (active),-77.7% (active)
CCN(CC)c1ccc2cc(C(Nc3ccc(C)cc3)c3nnnn3C(C)(C)C)c(=O)oc2c1 (stereo not given),71.1%,89.1%,97.5%,102%,81.4%,87.9%,107%,103%
CC(=O)OC[C@]12CC[C@@H](C(=O)CBr)[C@@H]1[C@H]1CC[C@@H]3[C@@]4(C)CCCNC(C)(C)[C@@H]4CC[C@@]3(C)[C@]1(C)CC2,-69.9% [100 µM] (active),-62% [100 µM] (active),-87.9% [100 µM] (active),-58% [100 µM] (active),-54.3% [100 µM] (active),-71.2% [100 µM] (active),-83.3% [100 µM] (active),-78.2% [100 µM] (active)
CCCCCCCCCCCCCCCCCCNC(=S)N/N=C/c1ccc(OC)c(OC)c1,95.8%,79.9%,97.4%,99.2%,96.8%,96.9%,101%,97.1%
CCOc1ccccc1/C=N\Nc1ccc(S(=O)(=O)c2ccc(N/N=C/c3ccccc3OCC)cc2)cc1,75.6%,83.4%,99.3%,97.9%,79.1%,87.5%,107%,91.5%
COc1ccc(C2CC(c3ccc4ccccc4c3)=NN2c2nc(O)c(C3=c4cc(OC)ccc4=NC3=O)s2)cc1 (stereo not given),-72.7% (active),-19.8% (active),-59.5% (active),-42% (active),-29.4% (active),-64.5% (active),-70.4% (active),-70.3% (active)
Cc1cc(NN=C(c2ccc(O)cc2)c2ccc(O)cc2)c([N+](=O)[O-])cc1[N+](=O)[O-],33.1%,90.8%,47.5%,71.4%,32%,28.6%,61.9%,37.7%
CCc1ccc(C2=C/C(=C/c3ccccc3)C(=O)N2CCc2ccc(S(N)(=O)=O)cc2)cc1,97.8%,100%,110%,106%,96.3%,103%,109%,104%
CC(C)OC(=O)Nc1cc(F)ccc1F,94.8%,111%,99.4%,99.8%,97.1%,105%,98.3%,103%
COc1cccc(-c2[nH]c(=S)ncc2C(=O)c2ccccc2)c1,104%,73.9%,-20% (active),66.6%,69.8%,61.3%,102%,51.5%
O=C(O)c1cc([N+](=O)[O-])ccc1Br,101%,91.5%,98.5%,104%,95.8%,99.5%,104%,101%
COC(=O)c1cc(O)c2c(c1C(=O)OC)C[C@H]1[C@@H]3CC=C4C[C@@H](O)CC[C@]4(C)[C@H]3CC[C@]21C,36%,32.3%,37.6%,44.9%,37.2%,22%,41.6%,36.3%
COC(=O)[C@]12CCC(C)(C)C[C@H]1C1=CC[C@@H]3[C@@]4(C)C/C(=C/c5cccnc5)C(=O)C(C)(C)[C@@H]4CC[C@@]3(C)[C@]1(C)CC2,-12% [100 µM] (active),-45.7% [100 µM] (active),-51.1% [100 µM] (active),-43.4% [100 µM] (active),-65.1% [100 µM] (active),-29.4% [100 µM] (active),-72.8% [100 µM] (active),-48.6% [100 µM] (active)
CN(C)CCOc1ccc(/C(=C(/CCCl)c2ccccc2)c2ccccc2)cc1,25.6%,46.8%,-7.62% (active),15.8%,3.24% (active),6.56% (active),-41.2% (active),-47.4% (active)
C=C(C)[C@@H]1CC[C@]2(c3ncc(C)o3)CC[C@]3(C)[C@H](CC[C@@H]4[C@@](C)(CCC#N)[C@H](C(=C)C)CC[C@]43C)[C@@H]12,-73.4% [100 µM] (active),-76% [100 µM] (active),-84.6% [100 µM] (active),-70% [100 µM] (active),-73.3% [100 µM] (active),-81.8% [100 µM] (active),-80.9% [100 µM] (active),-75.1% [100 µM] (active)
CC(C)=CC/C=C(/C)[C@H]1CC[C@]2(C)[C@@H]1CC[C@@H]1[C@@]3(C)CCC(=O)NC(C)(C)[C@@H]3CC[C@]12C,-3.77% [100 µM] (active),-0.884% [100 µM] (active),-4.47% [100 µM] (active),-58.8% [100 µM] (active),8.52% [100 µM] (active),-37.4% [100 µM] (active),5.26% [100 µM] (active),-56% [100 µM] (active)
CCc1ccc(NC(=O)N[C@@H](Cc2cc(F)cc(F)c2)C(=O)N[C@@H]2C(=O)N3C[C@H](O)C[C@H]3C(=O)N3CCOC[C@H]3C(=O)N[C@@H](C)C(=O)N3C[C@H](C)C[C@H]3C(=O)O[C@H]2C)cc1,18.2%,11.3%,21.5%,48.5%,24.1%,13.7%,32.1%,42.7%
COc1ccc(/C=C/C=C\C(=O)c2ccc(-n3ccnc3)cc2)cc1,58.1%,50%,92.8%,98.4%,79.5%,-76.2% (active),99.9%,92.8%
C=C(CN=[N+]=[N-])[C@@H]1CC[C@]2(C)[C@H](CC[C@@H]3[C@H]4[C@H]5OC(=O)[C@@]4(CCC5(C)C)CC[C@]32C)[C@@]1(C)CCC#N,55.6% [100 µM],78.7% [100 µM],76.3% [100 µM],87.3% [100 µM],64.5% [100 µM],47.3% [100 µM],89.3% [100 µM],81.7% [100 µM]
C[C@H]1[C@H](C)CC[C@]2(C(=O)O)CC[C@]3(C)C(=CC[C@@H]4[C@@]5(C)C/C(=C/c6ccco6)C(=O)C(C)(C)[C@@H]5CC[C@]43C)[C@H]12,-14.3% [100 µM] (active),-62.5% [100 µM] (active),-85.1% [100 µM] (active),-44.9% [100 µM] (active),-74.7% [100 µM] (active),-73% [100 µM] (active),-81.4% [100 µM] (active),-73.5% [100 µM] (active)
COc1cc(NN=C(c2ccc(O)cc2)c2ccc(O)cc2)c([N+](=O)[O-])cc1[N+](=O)[O-],-10.1% (active),111%,95.6%,98.9%,1.9% (active),1.31% (active),2.63% (active),73.2%
O=C(N/N=C/c1c(Cl)cccc1Cl)c1cccc(Nc2ccnc(C(F)(F)F)c2)c1,37%,90.8%,78.9%,99%,66.1%,77.2%,89.1%,108%
Cc1cnc([C@]23CC[C@@H](C)[C@H](C)[C@H]2C2=CC[C@@H]4[C@@]5(C)Cc6c([nH]c7ccccc67)C(C)(C)[C@@H]5CC[C@@]4(C)[C@]2(C)CC3)o1,58% [100 µM],46.5% [100 µM],-16.7% [100 µM] (active),20.6% [100 µM],46.8% [100 µM],17.3% [100 µM],50% [100 µM],24.7% [100 µM]
